This passage reports caspase-3 activation, outcome and Potency results from PubChem BioAssay (NCATS).

The structures appear in SMILES notation. A number with no mark means an inactive call. Results filed as inconclusive are left out. Activity calls are given as the source filed them. Calls come from the whole dose curve; as a rule, active = well fitted curve in the direction sought with a large enough effect; inconclusive = small, poorly fitted or top-dose-only effect, or another doubt; inactive = no such curve, though single readings can be large; an effect the other way counts as inactive or inconclusive.

Assay [1] in a line: Cellular Toxicity (caspase-3) Mesangial (AID 660).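 Note: combined caspase 3 and 7 activity read by Caspase-Glo luminescence; cells exposed to compound for 16 h before the caspase read.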 To be noted: mesangial cells, normalized: DMSO 0%, 100 µM tamoxifen 100%; at 91.7 µM (top of the series). In a few lines:
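Seed cells derived from normal human renal glomeruli, incubate 5 h, add compounds across concentrations and incubate 16 h at 37 °C. Caspase 3/7 activation is then quantified by luciferase light, with AC50 derived by Hill modeling.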

Assay [2] in a line: Cellular Toxicity (caspase-3) SK-N-SH (AID 661).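 Note: 0% = DMSO basal and 100% = 10 µM staurosporine.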 In a few lines:
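Cells were seeded and incubated 5 hr at 37 °C, dosed with compound over a concentration range for 16 hr, then given Caspase-Glo 3/7 reagent for 1 hr at room temperature before luminescence reading.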

Assay [3] can be described thus: Cellular Toxicity (caspase-3) H-4-II-E (AID 663).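 Note: cells exposed to compound for 16 hr before readout.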 To be noted: H-4-II-E rat hepatoma, scaled: DMSO 0%, 100 µM tamoxifen 100%; at 92.2 µM (top of the series). In a few lines: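 Caspase 3/7 activation measured by luminescent aminoluciferin substrate cleavage after 16 hr compound treatment of H-4-II-E cells in complete medium. Increase normalized between DMSO (basal) and 100 uM tamoxifen (100%); Hill-equation AC50 from concentration-response.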

Assay [4] can be described thus: Cellular Toxicity (caspase-3) Hek293 (AID 664).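 Note: cells exposed to compound for 16 h at 37 °C before readout.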 The conditions noted are these: HEK293 caspase-3 activation, DMSO = 0%, 100 µM tamoxifen = 100%; at 92.2 µM (top of the series). In a few lines: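 qHTS, HEK293 (human embryonic kidney), 16 h cpd exposure in complete medium. Caspase-3/7 activation = luminescence increase; normalized to DMSO/100 uM tamoxifen; Hill-fit AC50.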

Assay [5] in a line: Cellular Toxicity (caspase-3) N2a (AID 665).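 Note: compound exposure lasted 16 h at 37 °C before readout.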 In a few lines:
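Caspase-3/7 activation, measured as increased luminescence from aminoluciferin release, is quantified in mouse N2a cells exposed to compounds for 16 h. Values are normalized to DMSO and 10 uM staurosporine, with AC50 derived by Hill modelling.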

Assay [6] in a line: Cellular Toxicity (caspase-3) NIH 3T3 (AID 666).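 Note: caspase signal read after 16 h compound exposure.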 In a few lines: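 Cells were plated at 1000 per well and incubated 5 hr at 37°C, then compound was added for 16 hr. Caspase-Glo 3/7 reagent followed for 20 min at room temperature before luminescence was read.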
Assay [7] is described as follows: Cellular Toxicity (caspase-3) Renal Proximal Tubule (AID 667).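 Note: cells exposed to compound for 16 hours at 37 °C before detection; 0% = DMSO basal and 100% = 10 µM staurosporine.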 To be noted: Potency: caspase-3 activation. In a few lines:
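In qHTS format, rat primary proximal tubule cells seeded at 1000 per well are exposed to compounds for 16 hours at 37 °C. An increase in Caspase-Glo 3/7 luminescence indicates caspase activation.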

In assay [8] the target is Cytochrome P450 3A4 (Homo sapiens) (UniProt P08684). Description: qHTS Assay for Inhibitors and Substrates of Cytochrome P450 3A4 (AID 884). Note: nearly all actives have a fitted effect of over 50% in size. Note: potency is the fitted concentration of half-maximal effect. In a few lines:
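Luminescent readout of luciferin produced by CYP3A4 (20 nM) dealkylation of Luciferin-PPXE, 25 uM (its KM). NADPH-driven reaction ran 60 min at RT after 10 min compound preincubation; data scaled to 57 uM ketoconazole as 100% inhibition.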
(In qHTS, concentration-response curves come from the screen itself.)

Assay [9] is described as follows: Cell Viability - LYMP2-001 (AID 921).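 Note: cells exposed to compound for 24 h at 37 °C; 0% = DMSO only and full inhibition = tetraoctylammonium bromide control wells; nearly all actives have a fitted effect of over 70% in size.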 In a few lines: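 qHTS, 1536-well; lymphoblastoid cells, 24 hr compound, 37 C; ATP by CellTiter-Glo, 30 min RT; luminescence; Hill-fit AC50.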
For assay [10], the target named is Cytochrome P450 3A4 (Homo sapiens) (UniProt P08684). Description: qHTS Assay for Activators of Cytochrome P450 3A4 (AID 885). Note: nearly all actives have a fitted effect of over 65% in size. In a few lines: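 Luminescent readout of luciferin formed from 25 uM Luciferin-PPXE (KM level) by 20 nM CYP3A4 in 200 mM KPO4, with 60 min NADPH-driven reaction at room temperature after 10 min compound exposure. Ketoconazole (57 uM) defined 100% inhibition.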
Sequence of Cytochrome P450 3A4 (Homo sapiens) (P08684 whole entry, looked up): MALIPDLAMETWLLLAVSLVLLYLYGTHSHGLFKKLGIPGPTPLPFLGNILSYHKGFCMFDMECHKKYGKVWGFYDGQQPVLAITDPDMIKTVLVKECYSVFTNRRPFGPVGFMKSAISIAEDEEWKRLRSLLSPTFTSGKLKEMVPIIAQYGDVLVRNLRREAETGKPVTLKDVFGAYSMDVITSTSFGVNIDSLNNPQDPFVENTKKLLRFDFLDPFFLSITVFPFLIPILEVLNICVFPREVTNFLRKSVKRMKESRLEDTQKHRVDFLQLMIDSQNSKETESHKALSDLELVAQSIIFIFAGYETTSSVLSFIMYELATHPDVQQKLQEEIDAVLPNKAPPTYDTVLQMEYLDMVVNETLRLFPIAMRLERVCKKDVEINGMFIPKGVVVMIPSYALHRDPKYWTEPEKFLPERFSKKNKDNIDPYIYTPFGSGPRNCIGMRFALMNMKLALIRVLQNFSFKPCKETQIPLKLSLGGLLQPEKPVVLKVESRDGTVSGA

For `C/C=C(/C)C#N`, the caspase-3 activation in [1] is -0.503%; in assay [3], 0.589%; in [4], 0.51%. The result in [2], in assay [5] and in assay [6] was inactive. Moreover, the Potency entry in assay [7], in [8] and in [9] was “inactive” throughout.

Take `CN(C)c1cccc(O)c1`: the results for the caspase-3 activation in assay [1], in [3] and in assay [4] were 1.93%, 2.04% and 0.706%, respectively. Moreover, the outcome in [2], in assay [5] and in assay [6] was inactive. The Potency result in assay [7], in assay [8] and in assay [9] was “inactive” throughout.

Turning to `Cc1ccc(C)c(N)c1`, the caspase-3 activation in assay [1] is 1.89%; in assay [3] it was 3.4%; in [4] it was 3.4%. For the same molecule, the result in assay [2], in assay [5] and in assay [6] was inactive. In addition, the Potency entry in [7], in [8] and in assay [9] was “inactive” throughout.

With `Cc1ccc2ccccc2c1[N+](=O)[O-]`, the caspase-3 activation in [1] is 0.0968%; in assay [3], -1.44%; in [4] it was -2.81%. For the same molecule, the molecule was called inactive in assay [2], in assay [5] and in assay [6]. The Potency entry in [7], in [8] and in assay [9] was “inactive” in each case.

As to `CCCCOCCOCCSC#N`, the values for the caspase-3 activation in assay [1], in assay [3] and in assay [4] were -0.616%, 0.183% and -2.09%, respectively. The molecule was classed as inactive in assay [2], in assay [5] and in assay [6]. For the same molecule, the Potency result in assay [7], in [8] and in assay [9] was “inactive” in each case.

With `Cc1cc(C)cc([N+](=O)[O-])c1`, the caspase-3 activation in assay [1] was -0.822%; in assay [3] it was 0.227%; in assay [4], 0.15%. For the same molecule, the molecule was classed as inactive in [2], in assay [5] and in [6]. Further, the Potency entry in assay [7], in [8] and in [9] was “inactive” throughout.

In the case of `Clc1ccc(Cl)c(Cl)c1Cl`, the caspase-3 activation in [1] is -0.853%; in [3], -0.982%; in assay [4] it was -1.37%. In addition, the outcome in [2], in assay [5] and in assay [6] was inactive. Besides, the Potency result in [7], in [8] and in [9] was “inactive” throughout.

As for `CCOC(C)(C)C`, the caspase-3 activation was -0.979% in assay [1], -0.707% in [3] and 1.78% in [4]. In addition, the call in assay [2], in assay [5] and in [6] was inactive. The Potency result in assay [7], in [8] and in assay [9] was “inactive” each time.

As to `O=C(O)c1ccc(C(=O)O)cc1`, the caspase-3 activation in assay [1] was -1.02%; in assay [3], 0.895%; in [4], -1.8%. Moreover, the call in assay [2], in assay [5] and in assay [6] was inactive. The Potency result in [7], in assay [8] and in [9] was “inactive” throughout.

Take `Nc1cccc(O)c1`: the caspase-3 activation was 0.168% in assay [1], -0.484% in assay [3] and 1.1% in assay [4]. Further, the molecule was called inactive in assay [2], in assay [5] and in [6]. The Potency entry in assay [7], in assay [8] and in [9] was “inactive” each time.

For `C=CCCC`, the caspase-3 activation was -0.34% in [1], 1.14% in [3] and -1.75% in [4]. Also, the call in [2], in [5] and in [6] was inactive. Besides, the Potency entry in [7], in [8] and in [9] was “inactive” throughout.

Regarding `C=Cc1ccccc1C=C`, the figures for the caspase-3 activation in assay [1], in [3] and in [4] were 0.384%, 0.884% and 1.48%, respectively. The result in assay [2], in [5] and in assay [6] was inactive. The Potency entry in assay [7], in assay [8] and in [9] was “inactive” each time.

In the case of `Cc1cc(C)cc(N)c1`, the caspase-3 activation in assay [1] was -0.679%; in assay [3], -0.0763%; in assay [4], -0.185%. For the same molecule, the molecule was called inactive in assay [2], in assay [5] and in assay [6]. Besides, the Potency result in [7], in assay [8] and in assay [9] was “inactive” in each case.

Take `CCCCC=O`: the caspase-3 activation in [1] was -1.05%; in [3], -0.686%; in assay [4], -0.315%. Moreover, the molecule was classed as inactive in [2], in assay [5] and in assay [6]. Further, the Potency result in assay [7], in [8] and in assay [9] was “inactive” in each case.

With `C=CCOC(=O)COCCC(C)C`, the caspase-3 activation in [1] is -0.0239%; in [3] it was -0.913%; in assay [4], -2.01%. Moreover, the outcome in assay [2], in assay [5] and in assay [6] was inactive. Also, the Potency entry in assay [7], in assay [8] and in [9] was “inactive” each time.

As to `CN(C)CCCNCCCN`, the caspase-3 activation in assay [1] was -0.219%; in assay [3], -0.0657%; in assay [4], 0.619%. Further, the call in assay [2] and in [5] was inactive. For the same molecule, the Potency entry in [7] and in [8] was “inactive” each time.

As for `Cc1ccc2c(c1[N+](=O)[O-])C(=O)c1ccccc1C2=O`, the values for the caspase-3 activation in [1], in assay [3] and in [4] were -0.888%, -1.7% and -1.55%, respectively. Moreover, the result in assay [2], in [5] and in assay [10] was inactive. The Potency entry in [7] and in assay [9] was “inactive” throughout. For the same molecule, in [8], the Potency is 12.6 µM (active).

As to `C1CCC2OC2C1` (stereo not drawn), the values for the caspase-3 activation in assay [1], in assay [3] and in [4] were -0.0644%, -0.699% and 1.05%, respectively. Moreover, the call in [2], in [5] and in assay [6] was inactive. Also, the Potency entry in [7], in assay [8] and in assay [9] was “inactive” each time.

As for `C1COC1`, the caspase-3 activation in [1] was 0.626%; in [3] it was 1.05%; in assay [4] it was -1.66%. Further, the molecule was called inactive in assay [2] and in assay [5]. For the same molecule, the Potency entry in assay [7], in assay [8] and in [9] was “inactive” each time.

As for `CC(C)CO`, the caspase-3 activation is 0.186% in assay [1], -0.412% in [3] and -2.74% in assay [4]. Besides, the molecule was called inactive in assay [2], in assay [5] and in [6]. For the same molecule, the Potency result in assay [7] and in [9] was “inactive” each time.

In the case of `CNC(=O)N(c1ccccc1)c1ccccc1`, the caspase-3 activation was 0.477% in [1], 1.51% in assay [3] and 0.502% in assay [4]. For the same molecule, the molecule was called inactive in assay [2] and in [5]. In addition, the Potency entry in assay [7], in assay [8] and in assay [9] was “inactive” throughout.

As for `O=[N+]([O-])c1ccc2nc[nH]c2c1`, the caspase-3 activation in assay [1] is 0.38%; in [3], 2.59%; in assay [4] it was 0.287%. In addition, the molecule was classed as inactive in [2], in [5], in assay [6] and in assay [10]. Besides, the Potency entry in assay [7] and in assay [9] was “inactive” in each case.
